Compound activity from PubChem BioAssay.
An excerpt weighted towards active compounds, which were near 6% of everything screened.
Sfp PPTase inh = blocks B. subtilis Sfp PPTase activity. Q9F4F7. Biochemical Sfp PPTase activity, qHTS. Potency, µM, hits mostly inhibitors. 310,000 compounds, 3.5% hits;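 note: the enzyme is Sfp with the accession as filed and its product quenches rhodamine fluorescence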
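Sfp 15 nM + cpd, 15 min RT; start w/ rhodamine-CoA 5 uM, BHQ-2-YbbR 12.5 uM (final); 50 mM Hepes pH 7.6, 10 mM MgCl2, 0.01% NP-40, 0.01% BSA; read 525/598 nm at 0 and 30 min.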
Tau FP inhib = tau fibrillization inhibition (FP); P10636; K18 P301L tau heparin fibrillization, Alexa594 FP, 6 h; Potency, µM (titrated, usually from 57.7 µM), hits mostly inhibitors; 280,000 compounds, 0.39% hits; AID 1468; note: nearly all actives have a fitted effect of over 55% in size
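Recombinant K18 P301L […], labeled with Alexa 594 at 0.24 uM over 15 uM unlabeled; heparin inducer 20 uM final; 37 C, 6 hr; FP endpoint.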
Tau ThT inhib = inhibitors of human tau fibril formation, thioflavin T binding. P10636. recombinant tau K18 P301L, heparin-induced fibrillization, ThT fluorescence. Potency, µM (top dose mostly 57.4 µM), hits mostly inhibitors. 270,000 compounds, 2.1% hits; note: nearly all actives have a fitted effect of over 55% in size
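In this qHTS, human K18 P301L tau is incubated with compound and heparin for 6 hr at 37 C, and Thioflavin T fluorescence then reports fibril load.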
Tau fluor counter = counter-screen for tau fibril formation inhibitors; AID 1463; tau K18 P301L Alexa594 fluorescence, heparin fibrillization; 280,000 compounds, 0.93% hits; Potency, µM (top dose mostly 57.7 µM); note: nearly all actives have a fitted effect of over 55% in size
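Human tau K18 P301L (15 uM unlabeled, 0.24 uM Alexa 594-labeled) in 100 mM sodium acetate pH 7 with 20 uM heparin, 6 hr at 37 C. ThT 30 uM added, 1 hr ambient; Alexa 594 FP and total fluorescence read at 555/632 nm.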
VDR inh = blocks the human vitamin D receptor. VDR-SRC2-3 peptide fluorescence polarization, 2 h. Potency, µM, actives largely listed as inhibitors. 400,000 compounds, 0.93% hits. AID 504847
Target sequence (P11473 whole entry, looked up): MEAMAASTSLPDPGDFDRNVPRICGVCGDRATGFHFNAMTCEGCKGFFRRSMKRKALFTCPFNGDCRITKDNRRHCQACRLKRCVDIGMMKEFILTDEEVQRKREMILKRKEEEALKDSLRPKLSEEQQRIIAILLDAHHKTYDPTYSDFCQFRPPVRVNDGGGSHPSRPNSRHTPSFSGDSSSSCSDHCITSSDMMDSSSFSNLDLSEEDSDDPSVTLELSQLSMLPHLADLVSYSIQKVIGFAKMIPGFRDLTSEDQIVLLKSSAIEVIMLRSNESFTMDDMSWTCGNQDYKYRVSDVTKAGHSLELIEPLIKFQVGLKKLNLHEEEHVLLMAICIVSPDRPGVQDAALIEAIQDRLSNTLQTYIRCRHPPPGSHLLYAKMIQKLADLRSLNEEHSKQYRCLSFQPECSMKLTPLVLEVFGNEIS
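Fluorescence polarization assay measuring small-molecule disruption of VDR binding to the coregulator peptide SRC2-3. Compounds were pin-transferred (23 nl) into the reagent mix and incubated 2 h at room temperature before reading.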
PLK1 PBD block = PLK1 (human) polo-box domain binding inhibition; P53350; Plk1 PBD binding of FITC phosphopeptide, fluorescence polarization; Potency, µM, actives largely listed as inhibitors; 360,000 compounds, 2.8% hits; note: series mostly up to about 57 µM; nearly all actives have a fitted effect of over 65% in size
Numbers stand for hits; [ ] = dose if it differs, or a comment. Calls come from the whole dose curve; as a rule, active = well fitted curve in the direction sought with a large enough effect; inconclusive = small, poorly fitted or top-dose-only effect, or another doubt; inactive = no such curve, though single readings can be large; an effect the other way counts as inactive or inconclusive.

How did CC(=O)c1ccc(NC(=S)Nc2cccc3cnccc23)cc1 do in these assays?
Sfp PPTase inh: 2.5µM; Tau FP inhib: inactive; Tau ThT inhib: inconclusive; Tau fluor counter: inactive; VDR inh: inconclusive; PLK1 PBD block: 30µM

How did Cn1c(=O)[nH]c(=O)c2c1nc(N/N=C/C(Br)=C/c1ccccc1)n2CCO do in these assays?
Sfp PPTase inh: 56µM; Tau FP inhib: inactive; Tau fluor counter: inconclusive; VDR inh: inactive; PLK1 PBD block: inconclusive

How did COc1ccc(NC(=O)CCc2c(C)nn(-c3ccc(N4CCCC4)nn3)c2C)cc1Cl do in these assays?
Tau FP inhib: inactive; Tau ThT inhib: inconclusive; Tau fluor counter: inactive; VDR inh: inactive

What do the screens show for `O=C1/C(=C/c2cccs2)SC(=S)N1c1cccc(O)c1`?
Sfp PPTase inh: inactive; Tau FP inhib: inactive; Tau ThT inhib: 20µM; Tau fluor counter: 20µM[quencher]; VDR inh: inactive; PLK1 PBD block: inactive

What do the screens show for `CCCNC(=O)c1ccccc1NC(=O)c1nsc2ccccc12`?
Tau FP inhib: inconclusive; Tau ThT inhib: inactive; Tau fluor counter: inactive; VDR inh: inactive

Results for Cc1ccc(C)c(S(=O)(=O)NCc2ccncc2)c1 ?
Sfp PPTase inh: inactive; Tau FP inhib: inactive; Tau ThT inhib: inactive; Tau fluor counter: inactive; VDR inh: inactive; PLK1 PBD block: inactive

How did CCOCCc1nn2c(=O)cc(COC(=O)c3ccccc3NC(=O)c3ccccc3F)nc2s1 do in these assays?
Tau FP inhib: inactive; Tau ThT inhib: inactive; Tau fluor counter: inactive; VDR inh: inactive

What do the screens show for `COC(=O)CSc1nc2c(c(-c3ccc(C)o3)c1C#N)CCCC2`?
Sfp PPTase inh: 50µM; Tau FP inhib: inactive; Tau ThT inhib: inactive; Tau fluor counter: inactive; VDR inh: inactive; PLK1 PBD block: inactive

What do the screens show for `CCN(c1ccccc1)S(=O)(=O)c1nnc(NC(=O)c2ccccc2)s1`?
Tau FP inhib: inactive; Tau ThT inhib: 16µM; Tau fluor counter: inactive; VDR inh: inactive

Results for COc1ccc2cc(C(=O)N/N=C/c3sc4ccccc4c3O)ccc2c1 ?
Sfp PPTase inh: inactive; Tau FP inhib: inactive; Tau ThT inhib: 1.26µM; Tau fluor counter: 7.94µM[quencher]; VDR inh: inactive; PLK1 PBD block: inactive

How did Cc1cc(OC(C)C)nc(-c2ccccc2O)n1 do in these assays?
Sfp PPTase inh: inactive; Tau FP inhib: inconclusive; Tau ThT inhib: inconclusive; Tau fluor counter: inactive; VDR inh: inactive; PLK1 PBD block: inactive

How did Cc1nn(CC(O)COc2ccc3c(c2)CCC3)c(C)c1C (stereo not drawn) do in these assays?
Sfp PPTase inh: inactive; Tau FP inhib: inactive; Tau ThT inhib: inactive; Tau fluor counter: inactive; VDR inh: inactive; PLK1 PBD block: 3.4µM

How did Cc1cccc(NC(=S)N2CCOCC2)c1C do in these assays?
Sfp PPTase inh: 71µM; Tau FP inhib: inactive; Tau ThT inhib: inactive; Tau fluor counter: inactive; VDR inh: inactive; PLK1 PBD block: inactive

Results for CCN(CC)S(=O)(=O)c1ccc(O)c(NC(=O)c2ccc(N3CCOCC3)c([N+](=O)[O-])c2)c1 ?
Sfp PPTase inh: inconclusive; Tau FP inhib: inactive; Tau ThT inhib: inactive; Tau fluor counter: inactive; VDR inh: inconclusive; PLK1 PBD block: 21µM

How did CCOc1ccc(NC(=O)C(c2ccccn2)N(C(=O)CCl)c2ccc(OCC)cc2)cc1 (stereo not drawn) do in these assays?
Sfp PPTase inh: 40µM; Tau FP inhib: inconclusive; Tau ThT inhib: 10µM; Tau fluor counter: inconclusive; VDR inh: inactive; PLK1 PBD block: inactive

What do the screens show for `C=CCNc1nc(NCc2ccc(N(C)C)cc2)c2sc(-c3ccccc3)cc2n1`?
PLK1 PBD block: inactive

What do the screens show for `CCn1nnc(NC(=S)NC(=O)c2ccc(-c3cccc(Cl)c3)o2)n1`?
Sfp PPTase inh: 50µM; Tau FP inhib: inactive; Tau ThT inhib: inconclusive; Tau fluor counter: inactive; VDR inh: inactive; PLK1 PBD block: 21µM

What do the screens show for `Cc1ccc2[nH]c(O)c(N=Nc3nc4ccccc4s3)c2c1`?
Sfp PPTase inh: inactive; Tau FP inhib: inactive; Tau fluor counter: inconclusive; VDR inh: inactive; PLK1 PBD block: inactive

Results for COc1ccc(C)cc1NC(C)C(=O)NC(=O)NC1CCCCC1 (stereo not drawn) ?
VDR inh: inactive; PLK1 PBD block: inactive

How did CCc1ccc(NC(=O)C(=O)NCC(c2cccnc2)N2CCN(c3ccc(F)cc3)CC2)cc1 (stereo not drawn) do in these assays?
Tau FP inhib: inactive; Tau ThT inhib: inactive; Tau fluor counter: inactive; VDR inh: inactive
